Screens from PubChem.
JMJD2A Tudor inh = inhibitors of human JMJD2A Tudor domain | AlphaScreen JMJD2A-Tudor / H3K4me3 peptide binding | Potency, µM (series often up to 114 µM), most hits filed as inhibitors | actives 4.4% (n = 390,000) | AID 504339; also: nearly all actives have a fitted effect of over 50% in size
G9a inh = blocks human histone lysine methyltransferase G9a. AID 504332. Potency, µM (doses to about 102 µM), usual class: inhibitors. G9a H3K9 monomethylation, AlphaScreen, 2 h. Q96KQ7. actives 8.8% (n = 350,000); also: nearly all actives have a fitted effect of over 75% in size
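AlphaScreen read-out: biotin-H3K9 peptide (500 nM) methylation by 20 nM enzyme with 20 uM SAM, 2 h at room temperature after 15 min compound preincubation; anti-monomethyl H3K9 antibody plus donor/acceptor beads, 10 min dark.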
HP1b binding inh = inhibitors of HP1-beta chromodomain binding to methylated histone tails. P83916. AID 540317. Potency, µM (highest dose often 114 µM), actives largely listed as inhibitors. AlphaScreen HP1-beta / biotin-H3K9me3 peptide binding. actives 0.56% (n = 390,000); also: nearly all actives have a fitted effect of over 70% in size
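Compound inhibition of the preformed complex between 50 nM HP1-beta and 50 nM biotinylated H3K9me3 peptide was read by AlphaScreen. Buffer was PBS pH 7.4 with 0.01% Tween-20. Incubations ran 30 min at room temperature, with 10 ug/mL donor/acceptor beads.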
BAZ2B block = BAZ2B (human) inhibition; actives 4.4% (n = 360,000); Potency, µM (series often up to 114 µM), most hits filed as inhibitors; AlphaScreen BAZ2B-H3K14Ac peptide displacement; Q9UIF8; also: nearly all actives have a fitted effect of over 60% in size
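AlphaScreen luminescence quantifies BAZ2B engagement of H3K14Ac peptide; the protein and biotinylated peptide are both at 50 nM final, buffer PBS pH 7.4 with 0.01% Tween-20, all steps at room temperature.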
Sfp inh = Sfp phosphopantetheinyl transferase inhibition; Q9F4F7; Biochemical Sfp PPTase activity, qHTS; Potency, µM, actives largely listed as inhibitors; actives 3.5% (n = 310,000);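 also: the enzyme is Sfp with the accession as filed and its product quenches rhodamine fluorescence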
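Fluorescence-quenching assay: 15 nM Sfp-PPTase preincubated 15 min at room temperature with compound, then 5 uM rhodamine-CoA and 12.5 uM BHQ-2-labelled YbbR peptide added. Fluorescence (ex 525/em 598 nm) read at start and after 30 min; difference gives rate.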
TDP1 block = blocks human tyrosyl-DNA phosphodiesterase 1. Q9NUW8. recombinant TDP1, AlphaScreen DNA substrate cleavage. Potency, µM (series often up to 130 µM), actives largely listed as inhibitors. actives 0.28% (n = 350,000). AID 485290; also: nearly all actives have a fitted effect of over 40% in size
Target sequence (Q9NUW8 whole entry, looked up): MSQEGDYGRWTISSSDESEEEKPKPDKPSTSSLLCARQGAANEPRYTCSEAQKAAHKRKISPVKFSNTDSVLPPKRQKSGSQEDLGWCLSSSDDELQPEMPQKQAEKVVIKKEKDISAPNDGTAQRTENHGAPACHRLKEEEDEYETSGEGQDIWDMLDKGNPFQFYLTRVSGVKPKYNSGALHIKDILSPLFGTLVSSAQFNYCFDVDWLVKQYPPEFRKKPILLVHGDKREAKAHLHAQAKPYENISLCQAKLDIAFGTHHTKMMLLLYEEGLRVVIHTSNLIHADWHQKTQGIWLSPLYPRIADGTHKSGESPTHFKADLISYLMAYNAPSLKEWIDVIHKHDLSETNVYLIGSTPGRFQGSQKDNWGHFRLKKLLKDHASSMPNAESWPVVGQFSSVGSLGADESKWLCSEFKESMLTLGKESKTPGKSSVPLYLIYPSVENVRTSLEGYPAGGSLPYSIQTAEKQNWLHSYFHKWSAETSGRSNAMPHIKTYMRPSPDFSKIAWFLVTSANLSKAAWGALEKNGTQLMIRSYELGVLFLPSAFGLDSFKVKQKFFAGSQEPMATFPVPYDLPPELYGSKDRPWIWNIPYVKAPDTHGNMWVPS
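Here, a 5' biotin and 3' phosphotyrosine-FITC DNA oligonucleotide reports Tdp1 activity: intact substrate bridges AlphaScreen beads, while cleavage leaves a 3' phosphate and drops signal. All incubations at room temperature.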
Large screens that a line does not name were inactive; ! = a repeat was not active. The list is not random: actives were taken first. Their share in the collection is about 12%. Calls follow the shape of the dose curve; as a rule, active = well fitted curve in the direction sought with a large enough effect; inconclusive = small, poorly fitted or top-dose-only effect, or another doubt; inactive = no such curve, though single readings can be large; an effect the other way counts as inactive or inconclusive.

CCOc1ccc(NC(=O)c2c(N)n(C)c(=O)[nH]c2=O)cc1	none (no result: G9a inh, BAZ2B block, Sfp inh, TDP1 block)
COc1ccccc1N1CCN(C(=O)c2ccc3nc(-c4ccco4)c(-c4ccco4)nc3c2)CC1	JMJD2A Tudor inh inconclusive, G9a inh 10µM, BAZ2B block inconclusive
CCCc1c(C(=O)N/N=C(\C)CCc2ccccc2)nnn1-c1nonc1N	none
COC(=O)c1c(NC(=O)C2CC=CCC2C(=O)O)sc(C(N)=O)c1C (stereo not drawn)	G9a inh 18µM
CCN1C(=O)C2(C(C(=O)c3ccc(C)o3)=C(O)C(=O)N2CCCN2CCOCC2)c2ccccc21 (stereo not drawn)	G9a inh inconclusive, Sfp inh 2.5µM
Cc1ccc(CN2C(=O)C(O)(CC(=O)c3ccc(C)cc3)c3ccccc32)cc1 (stereo not drawn)	JMJD2A Tudor inh 50µM, G9a inh 11µM, HP1b binding inh inconclusive, BAZ2B block 13µM (no result: Sfp inh, TDP1 block)
Cc1cc(C)nc(SC2CC(=O)N(c3ccc(Br)cc3)C2=O)n1 (stereo not drawn)	G9a inh 40µM (no result: TDP1 block)
O=C(N/N=C/c1cccc([N+](=O)[O-])c1O)C(O)(c1ccccc1)c1ccccc1	JMJD2A Tudor inh inconclusive, Sfp inh inconclusive (no result: G9a inh)
Cc1ccc(C(=O)Nn2cnc3ccccc3c2=O)cc1C	none (no result: TDP1 block)
Cn1c(Cc2ccccc2)nnc1SCCC(=O)Nc1ccccc1	G9a inh 7.9µM
COC(=O)c1ccccc1S(=O)(=O)Nc1ccc2cn[nH]c2c1	G9a inh 45µM
COc1ccc2[nH]c(-c3ccc(C)cc3)cc(=O)c2c1	G9a inh 79µM
O=C(Nc1cccc(C(F)(F)F)c1)N1CCN(C(=O)Nc2cccc(C(F)(F)F)c2)CC1	none
N#CCN1CCC(c2cc(-c3ccco3)n[nH]2)CC1	HP1b binding inh inconclusive, Sfp inh 11µM
CCCCN(CC)CCNC(=O)c1nn(C)c2c1CS(=O)(=O)c1ccccc1-2	none (no result: Sfp inh)
CCCn1c(N/N=C\C=C\c2ccccc2)nc2c1c(=O)[nH]c(=O)n2C	none (no result: BAZ2B block)
Cc1cc(O)c2ccccc2c1O	G9a inh inconclusive (no result: JMJD2A Tudor inh, HP1b binding inh, BAZ2B block)
CC(C)Cc1ccc(S(=O)(=O)Nc2cc3c(cc2N2CCOCC2)n(C)c(=O)c(=O)n3C)cc1	none (no result: Sfp inh)
COc1ccc(-c2csc(/C(C#N)=C(\O)CSc3nccn3C)n2)cc1OC	G9a inh 44.7µM, BAZ2B block 50.1µM, Sfp inh inconclusive
CCOc1ccccc1CNC(=O)c1ccc2c(c1)N(Cc1ccc(C)cc1)CCS2	none (no result: Sfp inh)
O=C(CSc1nc2ccccc2c(=O)[nH]1)Nc1ccc(C(=O)O)cc1	G9a inh inconclusive, BAZ2B block inconclusive, TDP1 block 50.1µM
COCc1ccc(C(=O)Nc2ccccc2C(=O)NCc2cccnc2)cc1	none
COc1cc2ncnc(Nc3cccc(Br)c3)c2cc1OC	none (no result: JMJD2A Tudor inh, G9a inh, HP1b binding inh, BAZ2B block)
CCOc1ccc2nc(Cl)c(C3CC(c4ccccc4)=NN3C(=O)CCC(=O)O)cc2c1 (stereo not drawn)	none (no result: Sfp inh)
CCCCNC(=S)NCc1ccc2[nH]c3c(c2c1)CCCC3	JMJD2A Tudor inh 39.8µM, G9a inh inconclusive, HP1b binding inh inconclusive (no result: BAZ2B block)
Cc1c2n(c3ccccc13)CCN(C)C2	JMJD2A Tudor inh 22.4µM (no result: Sfp inh)
CC(Oc1ccc(F)cc1)C(=O)Nc1cc(S(=O)(=O)N2CCCCC2)ccc1N1CCOCC1 (stereo not drawn)	G9a inh 13µM (no result: Sfp inh)
O=C(O)c1ccc2nc(-c3ccccc3)c(-c3ccccc3)nc2c1	none
Cc1oc(-c2ccccc2)nc1CNC(=O)Nc1ccccc1	none (no result: Sfp inh)
CC(C)(C)c1ccc(-c2ncccc2O)cc1	JMJD2A Tudor inh inconclusive
CCOc1cc(C(=O)NC(=S)Nc2ccc(Cl)c(C(=O)O)c2)cc(OCC)c1OCC	JMJD2A Tudor inh inconclusive, G9a inh 40µM, Sfp inh inconclusive
O=C(COC(=O)CC1CC2CCC1C2)Nc1ccc(F)cc1Cl (stereo not drawn)	none (no result: G9a inh, BAZ2B block, Sfp inh)
O=[N+]([O-])c1cccc(C=NNc2ccc3ccccc3n2)c1O	JMJD2A Tudor inh 22.4µM (no result: G9a inh, BAZ2B block, Sfp inh, TDP1 block)
COc1ccccc1-c1nc(S(=O)(=O)c2ccc(Cl)cc2)c(N2CCCCCC2)o1	G9a inh inconclusive (no result: Sfp inh, TDP1 block)
CCn1c(C(=O)NCc2cc(Br)ccc2OC)cc2oc3ccccc3c21	none (no result: Sfp inh)
CCOc1ccc2cc(C3CC(c4ccco4)=NN3S(C)(=O)=O)c(Cl)nc2c1 (stereo not drawn)	G9a inh 45µM
CC(C)Oc1ccc(CNCC2(O)CCOC(C)(C)C2)cc1 (stereo not drawn)	JMJD2A Tudor inh 2.2µM, G9a inh 8.9µM, HP1b binding inh inconclusive, BAZ2B block inconclusive
O=C(Cc1ccc(Cl)cc1)Oc1cccc2cccnc12	JMJD2A Tudor inh 25.1µM, G9a inh inconclusive, BAZ2B block 10µM
CCN(CC)c1ccc(NC(=O)CCCN2C(=O)C(c3ccccc3)Oc3cccnc32)c(C)c1 (stereo not drawn)	G9a inh 2.8µM (no result: Sfp inh)
Cc1cc[n+](-c2[nH]c(=O)sc2/C=N/N=C(\[O-])c2ccccc2)cc1C	G9a inh 50.1µM, BAZ2B block inconclusive, TDP1 block 39.8µM
OC(CNCc1ccccc1)COCc1ccc(Cl)cc1 (stereo not drawn)	G9a inh 10µM, BAZ2B block 50µM
CC1CCCN(S(=O)(=O)c2ccc(NC(=O)CN3CCN(C)CC3)cc2)C1 (stereo not drawn)	JMJD2A Tudor inh inconclusive, G9a inh inconclusive, BAZ2B block 79µM, Sfp inh inconclusive
O=C(O)c1ccc2c(c1)C1C=CCC1C(c1ccncc1)N2 (stereo not drawn)	G9a inh inconclusive, BAZ2B block 56µM, Sfp inh inconclusive (no result: TDP1 block)
O=C(COc1ccc(S(=O)(=O)N2CCCCC2)cc1)Nc1ccccc1F	none
CNC(=S)N1N=C(c2ccc(C)cc2)CC1c1ccc(N(C)C)cc1 (stereo not drawn)	JMJD2A Tudor inh 32µM, G9a inh 14µM, HP1b binding inh 50µM, BAZ2B block 10µM, Sfp inh inconclusive
Cc1cc2nc3s/c(=C/c4ccc(-c5ccccc5C(=O)O)o4)c(=O)n3c2cc1C	JMJD2A Tudor inh 31.6µM, G9a inh 3.55µM, HP1b binding inh inconclusive, BAZ2B block 50.1µM, Sfp inh 79.4µM (no result: TDP1 block)
Cn1nnnc1Sc1ncnc2scc(-c3ccc4ccccc4c3)c12	none (no result: G9a inh, HP1b binding inh, BAZ2B block, Sfp inh, TDP1 block)
COc1ccc(CCC(=O)N2CCCC(Nc3ccc(OC)cc3)C2)cc1 (stereo not drawn)	G9a inh 40µM, BAZ2B block inconclusive
COc1ccc(N2CCN(CC(=O)NC(=O)NCc3ccco3)CC2)cc1	JMJD2A Tudor inh inconclusive, G9a inh 32µM
OCC(CO)(CO)N=Cc1c(O)ccc2ccccc12	JMJD2A Tudor inh inconclusive, G9a inh 1.4µM (no result: BAZ2B block)
Nc1nc(N)c(N=Nc2ccc(C(=O)O)cc2)c(N)n1	G9a inh inconclusive, TDP1 block inconclusive
